# Assay results reported in article PMC7862700, “An all-to-all approach to the identification of sequence-specific readers for epigenetic DNA modifications on cytosine”.
# Columns and labels:
# Assay in all cases: DAPPL (digital affinity profiling via proximity ligation, sequencing); 10 mM Tris-HCl pH 7.5, 50 mM NaCl, 1 mM DTT, 4% glycerol, room temperature, 30 min; GST-TFs on glutathione beads, 16-mer random dsDNA library, 0.1% formaldehyde crosslink after washing; high values mean tight binding
# Conditions in all cases: protein: recombinant; tags: N-terminal GST; dsDNA, one strand shown
# FLI1 = molecular target: T1, FLI1 (Homo sapiens, UniProt Q01543 1-452)
# T1 sequence: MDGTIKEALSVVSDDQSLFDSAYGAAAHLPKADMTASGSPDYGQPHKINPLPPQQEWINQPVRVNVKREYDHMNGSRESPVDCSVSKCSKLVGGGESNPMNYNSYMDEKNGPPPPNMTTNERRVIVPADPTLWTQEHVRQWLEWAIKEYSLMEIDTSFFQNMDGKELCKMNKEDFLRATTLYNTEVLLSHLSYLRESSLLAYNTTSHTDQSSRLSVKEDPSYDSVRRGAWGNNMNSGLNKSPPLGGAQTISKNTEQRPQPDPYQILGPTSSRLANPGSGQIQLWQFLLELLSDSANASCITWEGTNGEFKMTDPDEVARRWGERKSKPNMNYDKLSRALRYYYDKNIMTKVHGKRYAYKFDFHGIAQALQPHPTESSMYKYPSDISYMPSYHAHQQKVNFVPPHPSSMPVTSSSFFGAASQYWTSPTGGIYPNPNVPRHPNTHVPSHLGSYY
# In short: (§1)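 Yeast served to express human transcription factors as GST fusions, which were then captured on glutathione beads and labelled with DNA barcodes. Pooled with a tag-only sample, they were incubated with 200 nmole of a 16-mer random double-stranded DNA library for 30 min at room temperature in Tris/NaCl/DTT/glycerol buffer, washed, crosslinked with 0.1% formaldehyde, ligated by proximity, amplified by PCR and sequenced. Dividing each hexamer's read frequency for a factor by its frequency for the tag-only sample gives the binding signal.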
# EHF = molecular target: T2, EHF (Homo sapiens, UniProt Q9NZC4 1-300)
# T2 sequence: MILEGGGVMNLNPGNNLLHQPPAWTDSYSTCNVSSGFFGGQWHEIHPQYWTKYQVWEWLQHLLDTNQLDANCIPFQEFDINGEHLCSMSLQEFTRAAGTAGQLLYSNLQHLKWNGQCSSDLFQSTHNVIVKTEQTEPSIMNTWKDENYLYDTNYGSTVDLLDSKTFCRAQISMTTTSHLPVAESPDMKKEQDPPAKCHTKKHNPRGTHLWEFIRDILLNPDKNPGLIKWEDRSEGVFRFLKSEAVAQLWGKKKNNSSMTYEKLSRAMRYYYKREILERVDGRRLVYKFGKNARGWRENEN
# In short: as §1
# SPIB = SPIB (Homo sapiens, UniProt Q01892 1-262)
# Sequence of SPIB (Q01892 whole entry): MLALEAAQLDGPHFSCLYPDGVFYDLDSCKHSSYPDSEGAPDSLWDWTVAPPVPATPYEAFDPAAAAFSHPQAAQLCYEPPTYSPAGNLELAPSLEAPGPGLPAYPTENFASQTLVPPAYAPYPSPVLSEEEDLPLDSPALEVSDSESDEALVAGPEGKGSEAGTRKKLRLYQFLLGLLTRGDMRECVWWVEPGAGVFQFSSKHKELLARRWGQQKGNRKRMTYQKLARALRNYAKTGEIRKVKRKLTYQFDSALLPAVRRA
# In short: as §1
# ELK3 = molecular target: T3, ELK3 (Homo sapiens, UniProt P41970 1-407)
# T3 sequence: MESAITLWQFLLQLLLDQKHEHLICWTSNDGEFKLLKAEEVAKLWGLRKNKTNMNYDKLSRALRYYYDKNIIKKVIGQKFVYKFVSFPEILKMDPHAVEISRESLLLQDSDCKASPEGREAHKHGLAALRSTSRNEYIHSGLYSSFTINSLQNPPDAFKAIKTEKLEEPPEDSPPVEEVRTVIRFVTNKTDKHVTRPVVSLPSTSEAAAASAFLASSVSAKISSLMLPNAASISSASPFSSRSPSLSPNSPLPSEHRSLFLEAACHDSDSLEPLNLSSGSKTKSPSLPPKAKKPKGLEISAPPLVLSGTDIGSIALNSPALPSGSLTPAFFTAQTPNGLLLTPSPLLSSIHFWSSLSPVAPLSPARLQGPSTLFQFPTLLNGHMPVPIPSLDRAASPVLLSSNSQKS
# In short: as §1
# ELF4 = ELF4 (Homo sapiens, UniProt Q99607 1-663)
# Sequence of ELF4 (Q99607 whole entry): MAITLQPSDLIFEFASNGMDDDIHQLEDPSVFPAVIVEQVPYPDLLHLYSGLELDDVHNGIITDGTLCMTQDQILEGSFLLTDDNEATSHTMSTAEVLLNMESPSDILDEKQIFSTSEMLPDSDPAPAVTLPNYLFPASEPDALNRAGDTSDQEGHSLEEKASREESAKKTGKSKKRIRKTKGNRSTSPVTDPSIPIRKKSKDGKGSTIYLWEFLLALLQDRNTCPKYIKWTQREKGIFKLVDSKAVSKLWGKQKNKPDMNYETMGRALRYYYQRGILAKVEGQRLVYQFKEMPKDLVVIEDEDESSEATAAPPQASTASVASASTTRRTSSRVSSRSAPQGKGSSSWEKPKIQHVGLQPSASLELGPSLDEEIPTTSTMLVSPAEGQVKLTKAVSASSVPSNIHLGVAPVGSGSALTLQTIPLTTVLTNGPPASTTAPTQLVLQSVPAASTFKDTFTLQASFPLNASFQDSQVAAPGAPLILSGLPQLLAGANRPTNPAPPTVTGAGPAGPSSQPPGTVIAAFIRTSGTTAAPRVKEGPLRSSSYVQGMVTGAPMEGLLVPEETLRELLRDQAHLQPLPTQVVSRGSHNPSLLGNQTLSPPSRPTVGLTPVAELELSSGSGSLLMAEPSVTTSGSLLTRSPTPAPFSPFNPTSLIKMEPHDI
# In short: as §1
# ELF3 = molecular target: T4, ELF3 (Homo sapiens, UniProt P78545 1-371)
# T4 sequence: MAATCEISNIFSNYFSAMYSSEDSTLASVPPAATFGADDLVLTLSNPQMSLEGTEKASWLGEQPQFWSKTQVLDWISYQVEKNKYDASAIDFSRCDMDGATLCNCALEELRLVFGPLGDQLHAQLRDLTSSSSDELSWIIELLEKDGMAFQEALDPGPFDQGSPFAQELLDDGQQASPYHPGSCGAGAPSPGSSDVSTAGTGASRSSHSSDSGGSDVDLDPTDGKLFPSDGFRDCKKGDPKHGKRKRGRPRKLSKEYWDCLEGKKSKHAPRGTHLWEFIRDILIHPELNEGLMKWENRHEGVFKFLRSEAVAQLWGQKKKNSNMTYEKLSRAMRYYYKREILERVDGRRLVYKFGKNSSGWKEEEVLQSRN
# In short: as §1
# ERF = molecular target: T5, ERF (Homo sapiens, UniProt P50548 1-548)
# T5 sequence: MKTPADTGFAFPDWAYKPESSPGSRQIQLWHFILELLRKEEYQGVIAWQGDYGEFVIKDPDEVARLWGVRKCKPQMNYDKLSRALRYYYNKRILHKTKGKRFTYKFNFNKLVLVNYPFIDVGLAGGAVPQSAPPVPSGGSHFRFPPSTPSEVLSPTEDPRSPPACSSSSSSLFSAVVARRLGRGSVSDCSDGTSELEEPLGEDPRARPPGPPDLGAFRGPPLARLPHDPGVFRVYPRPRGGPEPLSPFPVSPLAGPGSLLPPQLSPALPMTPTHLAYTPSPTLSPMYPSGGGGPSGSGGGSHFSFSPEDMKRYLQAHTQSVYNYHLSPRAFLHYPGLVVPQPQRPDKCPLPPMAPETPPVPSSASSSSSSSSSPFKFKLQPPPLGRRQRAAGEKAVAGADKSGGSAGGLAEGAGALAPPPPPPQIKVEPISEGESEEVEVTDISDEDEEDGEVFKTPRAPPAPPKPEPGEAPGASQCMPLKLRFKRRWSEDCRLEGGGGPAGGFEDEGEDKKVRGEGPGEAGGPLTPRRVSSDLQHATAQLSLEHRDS
# In short: as §1
# ETV7 = molecular target: T6, ETV7 (Homo sapiens, UniProt Q9Y603 1-341)
# T6 sequence: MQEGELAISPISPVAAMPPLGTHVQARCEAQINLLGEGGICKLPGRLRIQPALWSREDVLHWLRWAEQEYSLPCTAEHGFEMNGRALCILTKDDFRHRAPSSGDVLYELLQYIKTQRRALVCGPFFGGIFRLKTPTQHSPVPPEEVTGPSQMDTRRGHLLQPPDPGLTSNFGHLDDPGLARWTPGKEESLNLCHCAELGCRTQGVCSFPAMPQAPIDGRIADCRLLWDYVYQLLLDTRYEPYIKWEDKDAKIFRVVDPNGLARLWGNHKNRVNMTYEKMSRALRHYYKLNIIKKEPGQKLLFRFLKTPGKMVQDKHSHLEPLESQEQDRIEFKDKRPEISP
# In short: as §1
# ETV3 = molecular target: T7, ETV3 (Homo sapiens, UniProt P41162-2 1-143)
# T7 sequence: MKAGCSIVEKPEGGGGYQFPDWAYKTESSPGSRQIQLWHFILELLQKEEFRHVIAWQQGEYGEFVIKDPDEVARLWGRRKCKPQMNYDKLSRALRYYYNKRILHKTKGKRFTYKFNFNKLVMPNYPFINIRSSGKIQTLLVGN
# In short: as §1
# ELK1 = molecular target: T8, ELK1 (Homo sapiens, UniProt P19419 1-428)
# T8 sequence: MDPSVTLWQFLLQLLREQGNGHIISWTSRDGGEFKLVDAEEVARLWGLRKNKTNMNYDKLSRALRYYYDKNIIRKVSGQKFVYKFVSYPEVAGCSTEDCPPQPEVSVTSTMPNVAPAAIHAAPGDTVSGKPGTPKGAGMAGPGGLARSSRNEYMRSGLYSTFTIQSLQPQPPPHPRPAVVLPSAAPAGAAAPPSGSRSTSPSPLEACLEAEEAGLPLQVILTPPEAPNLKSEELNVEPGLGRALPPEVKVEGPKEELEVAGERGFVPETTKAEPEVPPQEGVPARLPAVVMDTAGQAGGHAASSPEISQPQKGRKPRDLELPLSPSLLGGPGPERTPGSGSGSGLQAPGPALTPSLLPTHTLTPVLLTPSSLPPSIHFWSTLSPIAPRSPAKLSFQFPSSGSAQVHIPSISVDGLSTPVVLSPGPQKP
# In short: as §1
# ELF1 = ELF1 (Homo sapiens, UniProt P32519 1-619)
# Sequence of ELF1 (P32519 whole entry): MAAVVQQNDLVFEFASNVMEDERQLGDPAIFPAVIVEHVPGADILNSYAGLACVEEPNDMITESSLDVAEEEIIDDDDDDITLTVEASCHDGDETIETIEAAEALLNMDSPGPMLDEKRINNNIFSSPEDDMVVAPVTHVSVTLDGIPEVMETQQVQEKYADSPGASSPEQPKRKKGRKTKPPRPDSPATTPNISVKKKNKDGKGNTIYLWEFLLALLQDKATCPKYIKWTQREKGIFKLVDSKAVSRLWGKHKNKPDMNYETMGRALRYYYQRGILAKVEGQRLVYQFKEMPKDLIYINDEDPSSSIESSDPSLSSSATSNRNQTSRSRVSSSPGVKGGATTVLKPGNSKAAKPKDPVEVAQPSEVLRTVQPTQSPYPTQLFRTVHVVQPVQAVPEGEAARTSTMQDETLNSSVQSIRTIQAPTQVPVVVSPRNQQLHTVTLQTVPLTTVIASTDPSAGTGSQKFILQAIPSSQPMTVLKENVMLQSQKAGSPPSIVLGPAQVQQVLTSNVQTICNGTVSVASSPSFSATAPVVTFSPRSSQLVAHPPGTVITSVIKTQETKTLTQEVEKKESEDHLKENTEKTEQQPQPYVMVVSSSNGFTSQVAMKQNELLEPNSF
# In short: as §1
# ELK4 = molecular target: T9, ELK4 (Homo sapiens, UniProt P28324-2 1-405)
# T9 sequence: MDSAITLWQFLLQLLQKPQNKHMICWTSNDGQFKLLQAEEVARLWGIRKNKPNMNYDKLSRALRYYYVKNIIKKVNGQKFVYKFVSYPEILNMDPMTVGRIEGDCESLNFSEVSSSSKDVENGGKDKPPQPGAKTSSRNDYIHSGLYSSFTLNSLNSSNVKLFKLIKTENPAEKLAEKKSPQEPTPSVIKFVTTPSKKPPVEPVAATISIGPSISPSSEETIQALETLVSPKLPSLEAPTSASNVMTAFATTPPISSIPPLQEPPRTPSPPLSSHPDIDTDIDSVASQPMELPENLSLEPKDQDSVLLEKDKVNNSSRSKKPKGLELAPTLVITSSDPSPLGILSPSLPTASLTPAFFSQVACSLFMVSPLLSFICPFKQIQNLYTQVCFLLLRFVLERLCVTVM
# In short: as §1
# ETV2 = molecular target: T10, ETV2 (Homo sapiens, UniProt O00321 1-342)
# T10 sequence: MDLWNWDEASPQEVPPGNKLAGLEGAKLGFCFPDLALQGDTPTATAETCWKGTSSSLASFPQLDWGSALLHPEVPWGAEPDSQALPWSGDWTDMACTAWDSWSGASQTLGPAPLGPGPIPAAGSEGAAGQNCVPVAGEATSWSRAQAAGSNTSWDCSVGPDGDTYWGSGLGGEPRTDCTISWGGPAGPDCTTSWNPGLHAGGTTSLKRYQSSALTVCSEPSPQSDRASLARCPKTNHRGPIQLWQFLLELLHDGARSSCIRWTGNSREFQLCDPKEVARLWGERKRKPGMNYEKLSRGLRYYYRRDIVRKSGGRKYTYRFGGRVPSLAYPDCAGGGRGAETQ
# In short: as §1
# SPI1 = SPI1 (Homo sapiens, UniProt P17947 1-270)
# In short: as §1
# SPIC = molecular target: T11, SPIC (Homo sapiens, UniProt Q8N5J4 1-248)
# T11 sequence: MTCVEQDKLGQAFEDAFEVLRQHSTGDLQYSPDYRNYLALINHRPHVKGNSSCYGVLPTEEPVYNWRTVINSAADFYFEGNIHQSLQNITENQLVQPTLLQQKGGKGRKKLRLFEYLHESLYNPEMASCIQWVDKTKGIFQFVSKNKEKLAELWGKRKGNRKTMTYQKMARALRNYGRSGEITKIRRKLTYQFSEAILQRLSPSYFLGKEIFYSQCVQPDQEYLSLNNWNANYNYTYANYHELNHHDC
# In short: as §1
# ETV1 = ETV1 (Homo sapiens, UniProt P50549 1-477)
# Sequence of ETV1 (P50549 whole entry): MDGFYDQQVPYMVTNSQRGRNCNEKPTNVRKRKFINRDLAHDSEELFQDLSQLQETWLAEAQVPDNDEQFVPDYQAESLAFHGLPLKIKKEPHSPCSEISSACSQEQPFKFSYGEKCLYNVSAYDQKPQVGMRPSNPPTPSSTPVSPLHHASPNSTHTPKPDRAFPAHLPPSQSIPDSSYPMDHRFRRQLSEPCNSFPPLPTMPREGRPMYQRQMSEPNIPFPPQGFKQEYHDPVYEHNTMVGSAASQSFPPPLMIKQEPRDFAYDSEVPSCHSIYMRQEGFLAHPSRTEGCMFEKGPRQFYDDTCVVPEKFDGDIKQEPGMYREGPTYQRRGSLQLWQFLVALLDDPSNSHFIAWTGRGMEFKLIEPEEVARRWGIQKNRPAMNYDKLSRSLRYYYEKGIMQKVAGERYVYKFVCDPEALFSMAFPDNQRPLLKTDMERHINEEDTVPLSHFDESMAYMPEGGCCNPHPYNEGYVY
# In short: as §1
# ETV3L = molecular target: T12, ETV3L (Homo sapiens, UniProt Q6ZN32 1-361)
# T12 sequence: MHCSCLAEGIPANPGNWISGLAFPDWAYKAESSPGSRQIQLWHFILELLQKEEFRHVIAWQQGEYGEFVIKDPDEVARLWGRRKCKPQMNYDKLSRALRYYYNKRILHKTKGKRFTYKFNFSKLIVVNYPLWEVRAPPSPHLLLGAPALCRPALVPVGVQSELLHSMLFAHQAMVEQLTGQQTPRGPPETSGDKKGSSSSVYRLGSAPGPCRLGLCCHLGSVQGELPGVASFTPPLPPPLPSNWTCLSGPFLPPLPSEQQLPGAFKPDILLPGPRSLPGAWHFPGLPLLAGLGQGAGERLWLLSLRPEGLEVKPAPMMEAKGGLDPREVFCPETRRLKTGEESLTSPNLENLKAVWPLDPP
# In short: as §1
sequence,measurement,setting,value
AGTTTT,binding signal,FLI1,"1.05 fold enrichment (6-mer frequency, TF over GST control)"
same,binding signal,EHF,"1.02 fold enrichment (6-mer frequency, TF over GST control)"
same,binding signal,SPIB,"1.08 fold enrichment (6-mer frequency, TF over GST control)"
same,binding signal,ELK3,"1.14 fold enrichment (6-mer frequency, TF over GST control)"
same,binding signal,ELF4,"1.04 fold enrichment (6-mer frequency, TF over GST control)"
same,binding signal,ELF3,"1.01 fold enrichment (6-mer frequency, TF over GST control)"
same,binding signal,ERF,"1.09 fold enrichment (6-mer frequency, TF over GST control)"
same,binding signal,ETV7,"1.02 fold enrichment (6-mer frequency, TF over GST control)"
same,binding signal,ETV3,"1.07 fold enrichment (6-mer frequency, TF over GST control)"
GCCGTC,binding signal,FLI1,"1.04 fold enrichment (6-mer frequency, TF over GST control)"
same,binding signal,ELK1,"1.03 fold enrichment (6-mer frequency, TF over GST control)"
same,binding signal,ELF1,"1.02 fold enrichment (6-mer frequency, TF over GST control)"
same,binding signal,EHF,"1.1 fold enrichment (6-mer frequency, TF over GST control)"
same,binding signal,ELK4,"1.1 fold enrichment (6-mer frequency, TF over GST control)"
same,binding signal,ETV2,"1.03 fold enrichment (6-mer frequency, TF over GST control)"
same,binding signal,ELF3,"1.17 fold enrichment (6-mer frequency, TF over GST control)"
same,binding signal,ETV7,"1.03 fold enrichment (6-mer frequency, TF over GST control)"
ACTGTC,binding signal,FLI1,"1.02 fold enrichment (6-mer frequency, TF over GST control)"
same,binding signal,ELF1,"1.01 fold enrichment (6-mer frequency, TF over GST control)"
same,binding signal,SPI1,"1 fold enrichment (6-mer frequency, TF over GST control)"
same,binding signal,SPIB,"1.05 fold enrichment (6-mer frequency, TF over GST control)"
same,binding signal,SPIC,"1.09 fold enrichment (6-mer frequency, TF over GST control)"
same,binding signal,ELK4,"1 fold enrichment (6-mer frequency, TF over GST control)"
same,binding signal,ETV2,"1.1 fold enrichment (6-mer frequency, TF over GST control)"
same,binding signal,ELF3,"1.01 fold enrichment (6-mer frequency, TF over GST control)"
same,binding signal,ETV1,"1 fold enrichment (6-mer frequency, TF over GST control)"
CTTGAG,binding signal,FLI1,"1.08 fold enrichment (6-mer frequency, TF over GST control)"
same,binding signal,SPIC,"1.12 fold enrichment (6-mer frequency, TF over GST control)"
same,binding signal,ELK4,"1.05 fold enrichment (6-mer frequency, TF over GST control)"
GCGTTG,binding signal,FLI1,"1.1 fold enrichment (6-mer frequency, TF over GST control)"
same,binding signal,ELF1,"1.01 fold enrichment (6-mer frequency, TF over GST control)"
same,binding signal,SPIC,"1.03 fold enrichment (6-mer frequency, TF over GST control)"
same,binding signal,ETV2,"1.01 fold enrichment (6-mer frequency, TF over GST control)"
same,binding signal,ERF,"1.12 fold enrichment (6-mer frequency, TF over GST control)"
same,binding signal,ETV3L,"1.03 fold enrichment (6-mer frequency, TF over GST control)"
same,binding signal,ETV7,"1.01 fold enrichment (6-mer frequency, TF over GST control)"
